The values below come from PubChem BioAssay (NCATS).

A short description of test [1]: Cell Viability - N2a (AID 540).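 Note: cells exposed to compound for 40 h at 37 °C; plate controls were DMSO alone for no effect and tamoxifen control for full effect; nearly all actives have a fitted effect of over 45% in size.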 To be noted: N2a mouse neuroblastoma cell viability; activity change, negative = cytotoxicity: at 92.2 µM (top of the series). Summed up: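 N2a mouse neuroblastoma, 1500 cells/well, 5 hr settle; compound 40 hr, 37 °C; CellTiter-Glo 20 min RT; luminescence; Hill-fit AC50.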
A short description of test [2]: Cell Viability - HUV-EC-C (AID 542).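 Note: cells exposed to compound for 40 hours; % is set by controls: 0 for no effect and ±100 for the full control effect; nearly all actives have a fitted effect of over 35% in size.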 In a few lines:
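Luminescent ATP read-out (CellTiter-Glo, 20 min room temperature) after 40 hr compound treatment of HUV-EC-C cells at 37 °C. Concentration-response data fitted with the standard Hill equation to give AC50; tamoxifen and doxorubicin served as positive controls.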

Test [3] is described as follows: Cell Viability - Renal Proximal Tubule (AID 545).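 Note: cells exposed to compound for 40 hours; 0% = DMSO only and -100% = 100 µM tamoxifen; nearly all actives have a fitted effect of over 40% in size.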 Summed up:
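Viability taken as intracellular ATP (CellTiter-Glo luminescence) after 40 hr, 37 °C compound treatment of primary proximal tubule cells from rat kidney, 1000 cells/well; Hill-equation fits of qHTS concentration-response data gave AC50.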

Test [4] in a line: Cell Viability - Mesenchymal (AID 546).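 Note: cells exposed to compound for 40 hours before reading; 0% = DMSO only and -100% = 100 µM tamoxifen.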 In a few lines: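 In this qHTS cytotoxicity format, glomerulus-derived human mesenchymal kidney cells received compound for 40 hr, then luciferase-based ATP quantitation. Concentration-response data were fitted with the Hill equation.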
Test [5] in a line: Cellular Toxicity (caspase-3) Mesangial (AID 660).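 Note: combined caspase 3 and 7 activity read by Caspase-Glo luminescence; cells exposed to compound for 16 h before the caspase read.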 In a few lines: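 Luminescent Caspase-Glo 3/7 readout (aminoluciferin substrate cleavage, 20 min RT) after 16 h compound exposure at 37 °C of normal human mesangial cells. Signal increase normalized between DMSO basal and 100 uM tamoxifen; Hill-equation AC50.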
Test [6] can be described thus: Cellular Toxicity (caspase-3) Renal Proximal Tubule (AID 667).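 Note: cells exposed to compound for 16 hours at 37 °C before detection; 0% = DMSO basal and 100% = 10 µM staurosporine.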 Summed up: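 Caspase 3/7 activation measured by luminescent aminoluciferin release in primary rat proximal tubule cells after 16 hr compound exposure at 37 °C. AC50 from Hill-fitted concentration-response, scaled between DMSO and 10 uM staurosporine.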
The nature of test [7]: MultiTox-Fluor Cytotoxicity Assay - LYMP1-001 - Live Cells (AID 947).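 Note: 0% = DMSO only and full inhibition = tetraoctylammonium bromide control.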
A short description of test [8]: Cell Viability - LYMP2-005 (AID 967).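 Note: plate controls were DMSO only for no effect and 92 µM tetraoctylammonium bromide control for full effect.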 Summed up:
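LYMP2-005 human lymphoblastoid cells (2500/well) were treated with compounds for 24 h at 37 C. Intracellular ATP was then measured by CellTiter-Glo luminescence after 30 min at room temperature. AC50 values came from Hill-equation fits of qHTS concentration-response data.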

A short description of test [9]: Cell Viability - LYMP2-010 (AID 981).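 Note: cells exposed to compound for 24 hours at 37 °C; % is set by controls: 0 for no effect and ±100 for the full control effect; nearly all actives have a fitted effect of over 55% in size.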 In a few lines:
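qHTS cytotoxicity, 1536-well: 2500 cells/well, 5 hr settle, 24 hr compound at 37 C, CellTiter-Glo 30 min RT, luminescence read. Decrease in ATP = toxicity; AC50 via standard Hill equation. Positive control tetraoctylammonium bromide.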

Test [10] is described as follows: Cell Viability - LYMP2-016 (AID 984).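 Note: cells exposed to compound for 24 hours at 37 °C; % is set by controls: 0 for no effect and ±100 for the full control effect; nearly all actives have a fitted effect of over 55% in size.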 Summed up: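 Cytotoxicity was scored by luminescent ATP content (CellTiter-Glo) after 24 h compound exposure at 37 C of a human lymphoblastoid line at 2500 cells/well. Concentration-response data were fitted to the Hill equation for AC50.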
Test [11] is described as follows: Cell Viability - LYMP2-024 (AID 988).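 Note: plate controls were DMSO only for no effect and 92 µM tetraoctylammonium bromide for full effect; nearly all actives have a fitted effect of over 60% in size.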 In a few lines: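 ATP-based luminescence (CellTiter-Glo, 30 min RT) after 24 h compound exposure at 37 C of 2500 lymphoblastoid cells/well; decrease in ATP taken as cytotoxicity. qHTS concentration-response fitted to standard Hill equation for AC50.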
Test [12] has as its target Vitamin D3 receptor (Homo sapiens) (UniProt P11473). The experiment in a line: qHTS assay for small molecule antagonists of vitamin D receptor signaling (AID 588541; calls by dose curve;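 note: receptor activated by calcitriol during compound treatment; % is set by controls: 0 for no effect and ±100 for the full control effect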). In a few lines:
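VDR-UAS-bla HEK293T cells (2000/well, 2% charcoal-stripped FBS) were treated with titrated compounds plus 1-alpha,25-dihydroxyvitamin D3 (50 nM or 3 nM final) for 16 h at 37 C. CCF4 beta-lactamase fluorescence was read; Hill fits gave IC50.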
For orientation: qHTS replaces the single test concentration by a dilution series.

Test [13] can be described thus: qHTS assay for small molecule antagonists of retinoid X receptor alpha signaling (AID 588546).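 Note: cells stimulated with 9-cis-retinoic acid as agonist; % is set by controls: 0 for no effect and ±100 for the full control effect.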 To be noted: HEK293T RXRa-UAS-bla, beta-lactamase ratio, antagonist mode; measured here: W530 green channel, cytotoxicity proxy. Summed up: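 Beta-lactamase reporter inhibition, read as CCF4 fluorescence ratio (ex 405, em 460/530 nm) after 2 h at RT. HEK293T UAS-bla cells, 2500/well, were stimulated with 9-cis-RA at 500 or 100 nM final alongside test compound for 18 h at 37 C.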

Test [14] can be described thus: qHTS assay for small molecule disruptors of the mitochondrial membrane potential - 1 hr assay (AID 651754; calls by dose curve; note: % is set by controls: 0 for no effect and ±100 for the full control effect; nearly all actives have a fitted effect of over 35% in size). Summed up:
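Read-out: dye fluorescence at 490 nm ex/535 nm em (monomers) and 540 nm ex/590 nm em (aggregates) in HepG2 cells. Compound exposure 1 hr at 37C, followed by 30 min dye loading.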

Test [15] in a line: qHTS assay for cell viability of HEK293 cells (AID 743288). Note: % is set by controls: 0 for no effect and ±100 for the full control effect; nearly all actives have a fitted effect of over 50% in size. Conditions: ATP luminescence (CellTiter-Glo), 18 h, stronger effect = lower value. Summed up: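 Readout is luciferase-coupled ATP content (CellTiter-Glo luminescence, 30 min room temperature) as a measure of metabolically competent cells. Parental HEK293 cells were plated 5 h or more before compound addition, then treated 18 h at 37 C.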

Test [16] addresses Nuclear receptor subfamily 1 group I member 2 (Rattus norvegicus) (UniProt Q9R1A7). Nature of the test: qHTS assay for small molecule activators of the rat pregnane X receptor (rPXR) signaling pathway (AID 651751; call rule not given here; note: 0% is about no effect). To be noted: rPXR reporter cells, luciferase (One-Glo), 24 h.
Test [17] in a line: qHTS assay for small molecule activators of the human pregnane X receptor (PXR) signaling pathway (AID 720659; call rule not given here; note: 0% is about no effect).
Test [18] has as its target Mitogen-activated protein kinase 10 (Mus musculus) (UniProt Q61831). The experiment in a line: JNK3 AlphaScreen Assay (AID 530; active = well fitted curve in either direction with a large enough effect, not every such curve was filed as active;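 note: kinase came from lysate of stimulated human HepG2 cells; signal reports phosphorylation of biotinylated GST-cJun 1-79 at Ser73 with 10 µM ATP; % is set by controls: 0 for no effect and ±100 for the full control effect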). In a few lines: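 Biotinylated GST-cJun(1-79) served as substrate for JNK3 in HepG2 lysates stimulated with IL-1beta and TNF-alpha. ATP was 10 uM final, pH 7.6. Ser73 phosphorylation was quantified by AlphaScreen (680 nm excitation).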
(In general: Bead proximity is the source of the signal in Alpha formats.)

In test [19] the target is Cytochrome P450 3A4 (Homo sapiens) (UniProt P08684). Nature of the test: qHTS Assay for Inhibitors and Substrates of Cytochrome P450 3A4 (AID 884). Note: % is set by controls: 0 for no effect and ±100 for the full control effect; nearly all actives have a fitted effect of over 50% in size. Summed up: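 Luminescent readout of luciferin produced by CYP3A4 (20 nM) dealkylation of Luciferin-PPXE, 25 uM (its KM). NADPH-driven reaction ran 60 min at RT after 10 min compound preincubation; data scaled to 57 uM ketoconazole as 100% inhibition.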

The target of test [20] is Voltage-gated inwardly rectifying potassium channel KCNH2 (Homo sapiens) (UniProt Q12809). The experiment in a line: qHTS Assay for Small Molecule Inhibitors of the Human hERG Channel Activity (AID 588834).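 Note: top concentration of the series differs between compounds; % is set by controls: 0 for no effect and ±100 for the full control effect; lower thallium flux fluorescence means stronger hERG block; nearly all actives have a fitted effect of over 50% in size.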 Summed up:
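hERG block measured as reduced thallium-dye (FluxOR) fluorescence after stimulation buffer addition, read over 2 min. Cells were hERG-BacMam-transduced U2OS exposed to compound ~10 min […]; concentration-response fitted with Hill equation for AC50.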

Several values for one entry are separate records, joined by “and”; a condition that tells them apart may be missing. Equal values may be shown once. Results filed as inconclusive are left out. Activity calls are given as the source filed them. Unless noted, calls come from the whole dose curve; as a rule, active = well fitted curve in the direction sought with a large enough effect; inconclusive = small, poorly fitted or top-dose-only effect, or another doubt; inactive = no such curve, though single readings can be large; an effect the other way counts as inactive or inconclusive.

Sequence of Cytochrome P450 3A4 (Homo sapiens) (P08684 whole entry, looked up): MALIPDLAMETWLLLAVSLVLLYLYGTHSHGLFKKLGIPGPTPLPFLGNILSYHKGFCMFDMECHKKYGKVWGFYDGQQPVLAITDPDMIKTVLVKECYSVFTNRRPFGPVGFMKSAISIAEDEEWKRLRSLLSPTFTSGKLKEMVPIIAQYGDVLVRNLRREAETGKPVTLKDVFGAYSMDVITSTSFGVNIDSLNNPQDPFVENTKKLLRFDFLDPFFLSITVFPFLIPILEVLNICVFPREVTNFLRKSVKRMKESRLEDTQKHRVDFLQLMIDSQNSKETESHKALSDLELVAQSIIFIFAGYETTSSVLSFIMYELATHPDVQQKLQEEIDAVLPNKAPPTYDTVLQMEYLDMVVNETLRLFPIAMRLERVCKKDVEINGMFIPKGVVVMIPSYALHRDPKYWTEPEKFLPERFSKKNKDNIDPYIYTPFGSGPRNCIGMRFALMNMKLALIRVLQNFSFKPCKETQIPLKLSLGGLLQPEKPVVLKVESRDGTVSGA
Sequence of Voltage-gated inwardly rectifying potassium channel KCNH2 (Homo sapiens) (Q12809 whole entry, looked up): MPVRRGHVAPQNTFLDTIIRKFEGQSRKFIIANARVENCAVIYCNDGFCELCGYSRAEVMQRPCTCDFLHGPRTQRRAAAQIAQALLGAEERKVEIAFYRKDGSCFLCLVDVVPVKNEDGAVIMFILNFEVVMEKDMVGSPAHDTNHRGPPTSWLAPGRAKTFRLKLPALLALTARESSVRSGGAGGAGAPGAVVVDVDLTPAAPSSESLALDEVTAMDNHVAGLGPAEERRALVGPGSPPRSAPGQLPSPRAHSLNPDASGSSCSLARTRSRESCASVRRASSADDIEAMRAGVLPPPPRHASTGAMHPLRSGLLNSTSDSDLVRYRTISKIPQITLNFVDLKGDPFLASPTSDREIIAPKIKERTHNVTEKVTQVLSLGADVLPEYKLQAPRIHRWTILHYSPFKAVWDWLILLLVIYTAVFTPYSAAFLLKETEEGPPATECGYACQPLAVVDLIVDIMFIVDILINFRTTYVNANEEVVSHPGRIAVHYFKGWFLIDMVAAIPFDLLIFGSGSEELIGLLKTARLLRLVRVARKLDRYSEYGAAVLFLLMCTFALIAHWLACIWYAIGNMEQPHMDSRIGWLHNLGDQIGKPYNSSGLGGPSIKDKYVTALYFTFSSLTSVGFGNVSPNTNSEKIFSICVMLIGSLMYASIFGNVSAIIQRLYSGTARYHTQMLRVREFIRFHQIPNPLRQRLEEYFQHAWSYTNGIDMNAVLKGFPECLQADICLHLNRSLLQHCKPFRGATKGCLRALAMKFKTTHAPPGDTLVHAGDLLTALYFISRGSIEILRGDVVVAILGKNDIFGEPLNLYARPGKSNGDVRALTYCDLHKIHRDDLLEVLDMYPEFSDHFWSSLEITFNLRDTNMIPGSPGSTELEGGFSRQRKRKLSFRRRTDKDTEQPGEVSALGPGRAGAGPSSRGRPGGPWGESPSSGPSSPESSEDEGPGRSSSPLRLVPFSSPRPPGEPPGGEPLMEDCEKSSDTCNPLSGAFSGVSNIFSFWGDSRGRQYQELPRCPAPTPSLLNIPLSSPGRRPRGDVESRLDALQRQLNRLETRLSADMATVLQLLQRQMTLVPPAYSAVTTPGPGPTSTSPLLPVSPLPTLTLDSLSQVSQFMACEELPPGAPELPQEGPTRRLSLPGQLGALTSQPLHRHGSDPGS
Sequence of Vitamin D3 receptor (Homo sapiens) (P11473 whole entry, looked up): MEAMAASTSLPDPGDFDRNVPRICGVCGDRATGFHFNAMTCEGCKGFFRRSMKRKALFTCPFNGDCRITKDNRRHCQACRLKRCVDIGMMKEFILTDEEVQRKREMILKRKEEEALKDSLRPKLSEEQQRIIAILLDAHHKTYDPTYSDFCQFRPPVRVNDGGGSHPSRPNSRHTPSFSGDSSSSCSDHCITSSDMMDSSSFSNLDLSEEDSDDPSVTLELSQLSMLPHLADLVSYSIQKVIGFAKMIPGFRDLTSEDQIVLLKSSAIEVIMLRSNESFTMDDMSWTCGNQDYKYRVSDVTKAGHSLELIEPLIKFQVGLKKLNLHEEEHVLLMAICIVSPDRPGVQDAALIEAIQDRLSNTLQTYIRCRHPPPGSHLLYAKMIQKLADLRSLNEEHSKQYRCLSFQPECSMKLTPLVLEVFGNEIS
Sequence of Nuclear receptor subfamily 1 group I member 2 (Rattus norvegicus) (Q9R1A7 whole entry, looked up): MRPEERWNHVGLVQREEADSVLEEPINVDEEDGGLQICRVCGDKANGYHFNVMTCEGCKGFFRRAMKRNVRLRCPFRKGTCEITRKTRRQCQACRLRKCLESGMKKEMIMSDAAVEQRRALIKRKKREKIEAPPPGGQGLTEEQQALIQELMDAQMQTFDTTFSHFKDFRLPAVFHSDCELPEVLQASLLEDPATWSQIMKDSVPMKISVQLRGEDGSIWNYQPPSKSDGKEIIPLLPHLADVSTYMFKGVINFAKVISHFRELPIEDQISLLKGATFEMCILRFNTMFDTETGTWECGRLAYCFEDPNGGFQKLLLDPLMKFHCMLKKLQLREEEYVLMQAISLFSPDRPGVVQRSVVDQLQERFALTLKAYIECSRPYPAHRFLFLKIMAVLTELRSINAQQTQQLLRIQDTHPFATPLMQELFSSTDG

Consider `CCCCCOC(=O)c1ccccc1C(=O)OCCCCC`, for which the Potency entry in test [1], in test [2], in test [4], in test [8], in [9] and in [10] was “inactive” each time. The Potency result in test [11] and in test [14] was “inactive” each time. The outcome in test [3], in [5], in test [6], in test [7], in test [12] and in test [17] was inactive. In addition, the max response is -5.52% in test [13]; 4.12% (inactive) and -1.01% (inactive) in test [15]; 4.64% (inactive) and 1.43% (inactive) in [16].
With `C/C=C/C=O`, the Potency entry in [18], in test [1], in test [2], in test [4], in test [19] and in test [8] was “inactive” in each case. The Potency result in test [10], in test [11] and in test [20] was “inactive” each time. Moreover, the compound was classed as inactive in test [3], in test [5], in test [6], in test [7], in test [12] and in test [17]. The max response in [15] was 5.69% (inactive); in [16], 18.2% (inactive).
Regarding `O=C(Cc1ccccc1)OCc1ccccc1`, the Potency entry in test [1], in test [2], in test [4], in [19], in test [8] and in test [9] was “inactive” throughout. Also, the Potency result in test [10], in test [11], in test [20] and in test [14] was “inactive” throughout. In addition, the result in [3], in test [5], in test [6], in test [7], in [12] and in [17] was inactive. For the same compound, the max response in test [13] is 8.24%; in [15] it was -0.778% (inactive); in [16], -0.53% (inactive).
Regarding `CC(C)(Cl)Cl`, the Potency entry in [18], in [1], in test [2], in test [4], in [19] and in test [8] was “inactive” throughout. Besides, the Potency entry in [9], in [10], in test [11], in test [20] and in [14] was “inactive” throughout. Besides, the result in test [3], in test [5], in test [6], in test [7], in test [12] and in [17] was inactive. Further, the max response in test [13] was -1.69%; in test [15], 1.9% (inactive); in test [16], -1.57% (inactive).
Turning to `CNC(=O)O/N=C/C(C)(C)S(C)=O` (stereo not drawn), the Potency result in [18], in test [2], in test [4], in [19], in test [8] and in test [9] was “inactive” throughout. For the same compound, the Potency result in test [10], in [20] and in test [14] was “inactive” throughout. Further, the compound was called inactive in test [3], in [5], in test [7], in [12] and in test [17]. Moreover, the max response was -10.1% and 0.325% in test [13]; 0.711% (inactive) and -4.36% (inactive) in [15]; 6.61% (inactive) and 1.92% (inactive) in test [16].
Consider `CN(C)C(=O)Cl`, for which the Potency result in test [1], in test [2], in test [4], in test [19], in [8] and in test [9] was “inactive” each time. For the same compound, the Potency entry in test [10], in test [11], in test [20] and in [14] was “inactive” in each case. For the same compound, the compound was classed as inactive in [3], in test [5], in [6], in test [7], in test [12] and in test [17]. The max response was 3.53% in [13], 4.48% (inactive) in test [15] and -2.26% (inactive) in test [16].
Consider `CCCN(CCC)c1c([N+](=O)[O-])cc(C(F)(F)F)cc1[N+](=O)[O-]`, for which the Potency entry in test [1], in [2], in [4], in [8], in test [9] and in test [10] was “inactive” throughout. For the same compound, the Potency entry in [11] and in test [14] was “inactive” throughout. Further, the compound was classed as inactive in [3], in test [5], in test [6] and in test [12]. The max response in test [13] is -6.59% and -3.08%; in [15] it was 12.8% (inactive) and -6.09% (inactive).
